PubChem BioAssay (NCATS)
Results filed as inconclusive are left out. Where a call stands in place of a potency, no number is given. Active and inactive are the calls of the source. The call rests on the fitted dose curve; in most records, active means well fitted inhibition curve with a large enough effect; inconclusive means small, poorly fitted or top-dose-only effect; inactive means flat fitted curve, though single readings scatter.

Target: Calcium and integrin-binding protein 1 (Homo sapiens) (UniProt Q99828)
Sequence (Q99828 whole entry, looked up): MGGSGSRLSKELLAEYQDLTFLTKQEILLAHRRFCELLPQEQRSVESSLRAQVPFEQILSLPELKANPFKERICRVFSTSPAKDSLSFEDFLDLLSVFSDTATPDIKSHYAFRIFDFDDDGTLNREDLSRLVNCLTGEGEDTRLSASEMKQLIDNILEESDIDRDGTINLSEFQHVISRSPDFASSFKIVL
Assay: Primary qHTS for Identification of Calcium Integrin Binding Protein 1 (CIB1) Competitor (AID 1508620); further: top concentration of the series differs between compounds
Conditions: CIB1-GST / FITC-alphaIIb peptide fluorescence polarization; series mostly up to 114 µM
Procedure, shortened: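 Fluorescence polarization competition: GST-tagged CIB1 (1 uM final) preincubated with compound 15 min at room temperature, then FITC-labelled alphaIIb peptide (100 nM final) added. After 15 min at room temperature, polarization read at Ex 480/Em 540.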

Row | SMILES | Potency
1 | COc1cc(NC(=O)C(OC(=O)CNC(=O)c2ccccc2)c2ccccc2)cc(OC)c1 (stereo not drawn) | inactive
2 | Cc1ccc(NC(=O)CN2C(=O)N/C(=C\c3cccn3-c3ccc(C(=O)NS(C)(=O)=O)cc3)C2=O)cc1 | inactive
3 | Nc1ccc(Nc2cc(O)c3ncccc3c2)cc1 | inactive
4 | CC(=O)c1ccc(N2CCN(C(=O)c3ccc4c(c3)CC(=O)N4)CC2)cc1 | inactive
5 | NC(=O)C1CCN(c2ncc(-c3ccc(Cl)cc3)s2)CC1 | inactive
6 | O=C1c2ccccc2C(=O)c2cc(S(=O)(=O)Nc3cccc4cccnc34)ccc21 | inactive
7 | O=S1(=O)Nc2c(ccc3cccnc23)-c2ccccc21 | inactive
8 | Oc1cc(NCCc2cccnc2)cc2cccnc12 | inactive
9 | Cc1cc(C)n2ncc(C(=O)Nc3ccc(Br)cc3)c2n1 | inactive
10 | Cc1cc(-c2ccccc2)nc2c(C(=O)Nc3ccc(Cl)c(Cl)c3)cnn12 | inactive
11 | N#Cc1ccc(-c2csc(N3CCC(C(N)=O)CC3)n2)cc1 | inactive
12 | Cc1cc2c(s1)c1cnn(Cc3ccc(F)cc3)c(=O)c1n2C | inactive
13 | N#Cc1nc(Nc2ccc(-c3ccccc3)cc2)nc(NC2CCCC2)n1 | inactive
14 | CCOC(=O)C1CCN(c2ncc(-c3ccc4c(c3)OCCCO4)s2)CC1 | inactive
15 | COc1ccc(CNc2ccc(S(=O)(=O)Nc3nccs3)cc2)cc1O | inactive
16 | Cc1cc(NS(=O)(=O)Cc2ccc(NC(=O)Cc3ccc(Cl)c(Cl)c3)cc2)no1 | inactive
17 | N#CN1CCC(N[S+](=O)([O-])c2cccc(F)c2)CC1 | inactive
18 | COc1ccc(-c2nc3ccccc3c(=O)n2Cc2ccccc2)cc1COc1ccc(NC(C)=O)cc1 | inactive
